Test [1] addresses Tumor necrosis factor (Homo sapiens) (UniProt P01375). In words: qHTS assay to identify small molecules that stimulate Tumor Necrosis Factor-alpha (TNF-alpha) secretion (AID 651757; active = well fitted curve in the direction sought with a large enough effect in the signal ratio; the % refers to the signal ratio; also: 0% is about no effect). Particulars: Human cells, HTRF 665/615 ratio; series mostly up to 92.2 µM. An outline of the steps:
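Using 3000 THP-1 cells per well, compounds and controls were applied for 17 hrs at 37 C. Detection followed with two labeled anti-TNF-alpha antibodies (cryptate donor, XL665 acceptor) for 3 hr at room temperature, measured by TR-FRET.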
(qHTS replaces the single test concentration by a dilution series.)

A short description of test [2]: qHTS assay for environmental chemicals that activate the Aryl hydrocarbon Receptor (AhR) signaling pathway (AID 651777). Also: nearly all actives have a fitted effect of over 15% in size. Also: potency is read from the fitted curve at half-maximal effect. As to activation: % of control where 0% means no effect. To be noted: 1A2-DRE human hepatoma cells, luciferase, 24 h; activation: stronger effect = higher value. Summed up: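 Following a 24 hr incubation with test chemicals at 37 C and 5% CO2, 1A2-DRE human hepatoma cells received One-Glo reagent; after 30 min at room temperature, luciferase output reflected CYP1A2 induction via AhR.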

Test [3] in a line: qHTS assay for small molecule agonists of the antioxidant response element (ARE) signaling pathway measured by Nrf2-dependant transcriptional activity (AID 720636; active = well fitted curve in the direction sought with a large enough effect in the repeat runs; an effect the other way counts as inactive or inconclusive;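 also: HepG2 cells with an ARE-driven luciferase reporter; % of control where 0% means no effect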). To be noted: ARE-luc HepG2, Nrf2 luciferase reporter, 16 h; series mostly up to 92.4 µM. Summed up:
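ONE-Glo luminescence, read 30 min after reagent addition at room temperature, reflected ARE reporter activity in HepG2 cells that had been incubated with compound for 16 hr at 37 C in 1% dialyzed FBS.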

Test [4] can be described thus: qHTS assay for small molecule antagonists of the retinoid-related orphan receptor gamma (ROR-gamma) signaling pathway - cell viability counter screen (AID 720652; active = well fitted curve in the direction sought with a large enough effect in the repeat runs; an effect the other way counts as inactive or inconclusive;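 also: compound exposure lasted 16 hr before ATP read; % is scaled to controls: 0 for no effect and ±100 for the full control effect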). Particulars: RORgamma reporter cell line viability counter screen; series mostly up to 92.2 µM. Summed up:
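ATP-based viability readout in the ROR-gamma reporter CHO cells after 16 hr compound exposure under doxycycline induction.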

Test [5] is described as follows: qHTS assay for small molecule agonists of the antioxidant response element (ARE) signaling pathway measured by Nrf2-dependant transcriptional activity - cell viability counter screen (AID 720653; active = well fitted curve in the direction sought with a large enough effect in the repeat runs; an effect the other way counts as inactive or inconclusive; also: % is scaled to controls: 0 for no effect and ±100 for the full control effect). Particulars: ARE-bla HepG2 viability, CellTiter-Glo ATP luminescence, 16 h; stronger effect = lower value. Summed up:
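ARE-bla HepG2 cells (2,000/well) rested 5 hrs at 37C/5% CO2, then exposed to compounds in DMSO for 16 hrs. Viability was read in the same wells as intracellular ATP by luminescence, 30 min at room temperature after reagent addition.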

A short description of test [6]: qHTS assay for cell viability of HEK293 cells (AID 743288). Also: % is scaled to controls: 0 for no effect and ±100 for the full control effect; nearly all actives have a fitted effect of over 50% in size. Particulars: ATP luminescence (CellTiter-Glo), 18 h, stronger effect = lower value. An outline of the steps:
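Steps: plate 2,000 parental HEK293 cells per well; incubate ≥5 h, 37 C; add compounds in DMSO; incubate 18 h, 37 C; add CellTiter-Glo; wait 30 min at room temperature; read luminescence.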

Test [7] is described as follows: qHTS assay for cell viability of the p53RE-bla HCT-116 cell line (AID 743292). Also: nearly all actives have a fitted effect of over 55% in size. Also: potency is read from the fitted curve at half-maximal effect. To be noted: p53RE-bla HCT-116 viability, ATP luminescence, 16 h; series mostly up to 95 µM. Summed up:
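After plating at 4,000 cells per well and a 5 h rest at 37 C, HCT-116 cells carrying p53RE-bla received test chemicals in DMSO. Sixteen hours later at 37 C, CellTiter-Glo was added and luminescence recorded following 30 min at room temperature.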

Test [8] deals with Nuclear receptor subfamily 1 group I member 2 (Rattus norvegicus) (UniProt Q9R1A7). In words: qHTS assay for small molecule activators of the rat pregnane X receptor (rPXR) signaling pathway (AID 651751; call rule not given here; also: 0% is about no effect). Particulars: rPXR reporter cells, luciferase (One-Glo), 24 h.
Test [9] in a line: qHTS assay for small molecule activators of the human pregnane X receptor (PXR) signaling pathway (AID 720659; call rule not given here; also: 0% is about no effect). To be noted: DPX-2 HepG2 CYP3A4-luciferase, 24 h; series mostly up to 92.3 µM.
A short description of test [10]: qHTS assay to identify small molecules that stimulate interleukin-8 (IL-8) secretion (AID 651758; active = well fitted activation curve with a large enough effect in the signal ratio; the % refers to the signal ratio; also: potency is read from the fitted curve at half-maximal effect; as to activation: 0% is about no effect). Particulars: HTRF ratio (665/615); series mostly up to 92.2 µM. An outline of the steps:
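Quantitative HTS in THP-1 monocytic cells at 2000 cells per well, with 16 hrs compound incubation at 37 C. IL-8 in the medium was then quantified by HTRF immunoassay, read after 1-3 hrs at room temperature.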

For test [11], the target named is Peroxisome proliferator-activated receptor alpha (Homo sapiens) (UniProt Q07869). In words: qHTS assay for small molecule agonists of the peroxisome proliferator-activated receptor alpha (PPARalpha) signaling pathway (AID 651778). Also: % of control where 0% means no effect. To be noted: PathHunter PPARalpha complementation, chemiluminescence, 6 h; stronger effect = higher value. An outline of the steps: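 Cells plated at 2,000/well and held overnight at 37 C, 5% CO2, then compound added by pin tool for 6 hr; after PathHunter detection reagent and 60 min at room temperature, chemiluminescence from enzyme complementation was read.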

The target of test [12] is Nuclear receptor ROR-gamma (Homo sapiens) (UniProt P51449). In words: qHTS assay for small molecule antagonists of the retinoid-related orphan receptor gamma (ROR-gamma) signaling pathway (AID 651802).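 Also: luciferase reporter luminescence driven by ROR response element; % is scaled to controls: 0 for no effect and ±100 for the full control effect; nearly all actives have a fitted effect of over 60% in size.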 Particulars: ROR-gamma antagonist cell reporter assay; series mostly up to 92.2 µM. An outline of the steps: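 Doxycycline-induced reporter activity in engineered CHO cells (TET-inducible ROR, RORE-LUC) was measured by luminescence after 16hr compound exposure at 37C.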

Test [13] in a line: qHTS assay for small molecule disruptors of the mitochondrial membrane potential - 5 hr assay (AID 651755; calls by dose curve; also: % is scaled to controls: 0 for no effect and ±100 for the full control effect; nearly all actives have a fitted effect of over 40% in size). To be noted: JC-1-type ratio dye; series mostly up to 92.2 µM. Summed up:
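Seed HepG2 overnight, add compound, incubate 5 hr at 37C and 5% CO2, stain 30 min with Mito-MPS, then measure monomer (490/535 nm) and aggregate (540/590 nm) fluorescence.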

Test [14] is described as follows: qHTS assay for small molecule disruptors of the mitochondrial membrane potential - 1 hr assay (AID 651754; calls by dose curve; also: % is scaled to controls: 0 for no effect and ±100 for the full control effect; nearly all actives have a fitted effect of over 35% in size). To be noted: series mostly up to 92.2 µM. An outline of the steps:
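In this qHTS format, a 1 hr compound treatment of HepG2 cells precedes Mito-MPS staining, and membrane potential is judged from aggregate (red) against monomer (green) fluorescence intensity.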

Values without a mark were called inactive. Results filed as inconclusive are left out. Active and inactive are the calls of the source. Unless noted, calls follow the shape of the dose curve; as a rule, active = well fitted curve in the direction sought with a large enough effect; inconclusive = small, poorly fitted or top-dose-only effect, or another doubt; inactive = no such curve, though single readings can be large; an effect the other way counts as inactive or inconclusive.

Nuclear receptor subfamily 1 group I member 2 (Rattus norvegicus), sequence (Q9R1A7 whole entry, looked up): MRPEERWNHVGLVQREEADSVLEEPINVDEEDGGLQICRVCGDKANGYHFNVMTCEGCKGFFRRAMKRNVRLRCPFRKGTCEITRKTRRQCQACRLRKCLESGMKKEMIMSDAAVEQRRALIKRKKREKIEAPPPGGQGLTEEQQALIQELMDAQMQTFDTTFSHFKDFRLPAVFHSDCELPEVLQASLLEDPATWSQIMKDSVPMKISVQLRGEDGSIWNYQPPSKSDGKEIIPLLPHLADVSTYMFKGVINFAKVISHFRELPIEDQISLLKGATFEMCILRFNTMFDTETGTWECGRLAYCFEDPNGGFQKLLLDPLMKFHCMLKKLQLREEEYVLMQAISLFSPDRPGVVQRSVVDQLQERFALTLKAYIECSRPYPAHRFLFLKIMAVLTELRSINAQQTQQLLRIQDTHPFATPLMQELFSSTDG
Tumor necrosis factor (Homo sapiens), sequence (P01375 whole entry, looked up): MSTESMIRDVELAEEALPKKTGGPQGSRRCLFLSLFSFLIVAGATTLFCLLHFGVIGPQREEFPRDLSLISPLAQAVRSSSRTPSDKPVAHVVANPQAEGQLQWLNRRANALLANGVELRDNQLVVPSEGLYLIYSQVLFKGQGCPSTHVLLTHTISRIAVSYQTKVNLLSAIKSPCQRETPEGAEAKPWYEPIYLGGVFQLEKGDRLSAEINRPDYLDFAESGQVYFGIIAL
Peroxisome proliferator-activated receptor alpha (Homo sapiens), sequence (Q07869 whole entry, looked up): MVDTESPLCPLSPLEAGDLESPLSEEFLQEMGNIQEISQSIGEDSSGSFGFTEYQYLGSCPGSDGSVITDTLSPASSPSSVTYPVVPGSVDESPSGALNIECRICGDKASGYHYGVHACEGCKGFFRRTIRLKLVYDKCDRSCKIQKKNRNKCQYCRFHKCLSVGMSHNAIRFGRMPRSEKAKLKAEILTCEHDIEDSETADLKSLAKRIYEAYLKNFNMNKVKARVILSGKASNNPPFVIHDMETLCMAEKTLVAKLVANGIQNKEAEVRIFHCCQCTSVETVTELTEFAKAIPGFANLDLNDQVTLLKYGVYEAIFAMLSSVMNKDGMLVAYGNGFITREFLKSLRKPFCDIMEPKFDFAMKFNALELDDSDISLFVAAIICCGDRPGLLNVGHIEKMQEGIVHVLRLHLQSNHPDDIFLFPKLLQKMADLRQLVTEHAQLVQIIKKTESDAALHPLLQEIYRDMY
Nuclear receptor ROR-gamma (Homo sapiens), sequence (P51449 whole entry, looked up): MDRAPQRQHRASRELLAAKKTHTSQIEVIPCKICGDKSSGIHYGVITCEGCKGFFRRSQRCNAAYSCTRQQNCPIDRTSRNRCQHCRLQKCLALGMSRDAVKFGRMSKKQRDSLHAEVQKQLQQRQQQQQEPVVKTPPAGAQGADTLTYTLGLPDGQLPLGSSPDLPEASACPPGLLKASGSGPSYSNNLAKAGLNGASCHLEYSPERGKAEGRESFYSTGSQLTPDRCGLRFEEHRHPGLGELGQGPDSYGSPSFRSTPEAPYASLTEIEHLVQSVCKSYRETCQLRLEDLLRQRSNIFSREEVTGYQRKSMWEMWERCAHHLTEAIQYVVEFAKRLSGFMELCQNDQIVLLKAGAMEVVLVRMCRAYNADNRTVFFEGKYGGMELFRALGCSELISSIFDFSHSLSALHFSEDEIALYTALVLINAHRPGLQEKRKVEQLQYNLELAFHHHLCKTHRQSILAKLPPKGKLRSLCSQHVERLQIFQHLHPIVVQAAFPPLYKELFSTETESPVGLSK

Take `C1CCOC1`: the Potency entry in test [1], in test [4] and in [7] was “inactive” in each case. Also, the activation in [2] is 0.0348%. In addition, the call in test [3] and in test [9] was inactive. The max response in test [5] is 5.55%; in [6], -1.37%; in test [8], 2.84%.
For the molecule `CC1=C(/C=C/C(C)=C/C=C/C(C)=C\C=O)C(C)(C)CCC1`, the Potency entry in [1] is “inactive”. Further, the results for the Potency in test [10] and in test [7] were 0.422 µM (active) and 44.7 µM (active), respectively. Moreover, the activation in test [2] is 6.53%. Moreover, in test [6], the max response is -22%.
In the case of `Nc1cc(Cl)c([N+](=O)[O-])cc1O`, the activation in [2] was 6.24%. In addition, the max response in [11] is -6.88%; in test [5] it was -1.27%; in test [6], -3.32%; in [8] it was 3.19%. For the same molecule, the Potency result in test [12], in [4] and in test [7] was “inactive” each time. The call in test [9] was inactive.
With `CC#N`, the Potency result in test [13], in [1], in test [10], in test [4] and in test [7] was “inactive” in each case. For the same molecule, in [2], the activation is 0.208%. The max response was -2.21% in test [11], -0.353% in test [5] and -9.36% in test [6]. Moreover, the molecule was classed as inactive in [3] and in test [9].
As to `C/C(C=O)=C/c1ccccc1`, the Potency entry in [1], in [12] and in test [7] was “inactive” each time. Moreover, the activation in test [2] is -1.35%. Further, the max response in test [11] was -3.84%; in test [5], -7.12%; in [6], 5.25%; in test [8], 2.25%. Further, the molecule was classed as inactive in test [3] and in [9].
As to `CC(C)(c1cc(Br)c(OCC(Br)CBr)c(Br)c1)c1cc(Br)c(OCC(Br)CBr)c(Br)c1` (stereo not drawn), the Potency result in test [1], in test [12], in [4] and in [7] was “inactive” each time. For the same molecule, the activation in [2] is -1.38%. Also, the max response in [11] is -5.28%; in test [5], -4.49%; in test [6], -17.5%; in test [8], 6.37%. Besides, the outcome in [3] and in test [9] was inactive.
Consider `O=Nc1ccc(NO)cc1`, for which, in test [2], the activation was 6.63%. The max response in test [11] is -1.48%; in [5], 2.71%; in test [6], -9.92%; in [8], -3.74%. In addition, the outcome in test [3] and in test [9] was inactive. For the same molecule, the Potency entry in test [7] is “inactive”.
For the molecule `O=c1[nH][nH]c(=O)c2cc([N+](=O)[O-])ccc12`, the Potency result in [1], in test [12], in test [4] and in test [7] was “inactive” in each case. In test [2], the activation was 1.03%. Also, the max response in [11] was -4.9%; in test [5], 5.62%; in [6], -7.38%; in test [8], -1.39%. In addition, the outcome in test [3] and in test [9] was inactive.
On to `CCC(C)O` (stereo not drawn), for which the Potency entry in test [14], in [13], in test [1], in test [12], in test [4] and in test [7] was “inactive” each time. The max response is 0.282% in test [11], -9.02% in test [5] and 5.18% in test [6]. The molecule was called inactive in test [3].
Regarding `Nc1cccc2c(=O)[nH][nH]c(=O)c12`, the Potency entry in [14], in test [13], in test [12] and in test [7] was “inactive” each time. In addition, in [2], the activation was 0.365%. Moreover, the max response is 0.513% in test [11], 4.98% in test [5] and 0.895% in test [6]. In addition, in test [3], the outcome was inactive.
Regarding `CC(C)(C)c1ccc(OCC2CO2)cc1` (stereo not drawn), the Potency entry in test [14], in [13], in [1], in test [12], in [4] and in [7] was “inactive” in each case. Further, the activation in test [2] was 8.83%. The max response is -5.01% in test [11], 4.81% in test [5] and 3.48% in test [6]. In [3], the molecule was called inactive.
In the case of `Nc1nc(-c2ccccc2)cs1`, the Potency entry in test [14], in test [13], in test [1], in [4] and in test [7] was “inactive” each time. The Potency in test [2] was 35.5 µM (active). Further, the max response in test [11] is 22.8%; in test [5], 4.04%; in [6], 0.545%.

Source of the values: PubChem BioAssay (NCATS).
